Source: PubChem BioAssay AID488840 (Broad Institute, 2010)
The whole screen tested about 1,400 compounds, of which about 45 (3%) were called active.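 The calls were made as follows: active = half-maximal dose of signal decrease from fit no higher than ten times the top valid tested dose; inconclusive = fit invalid, or curve flat with 30 to 70% inhibition; inactive = the rest.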 Not all results are given here. Measured potencies and affinities stand elsewhere.

What follows are compounds tested against Lysine-specific demethylase 4A (Homo sapiens) (UniProt O75164) (assay: inhibition of JMJD2A H3K9me3 demethylation – biochemical, DELFIA europium, cherry-picked samples, selectivity assay for GASC-1 inhibitor project, dose response (AID 488840;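 also: europium signal reports the dimethyl H3K9 product detected by antibody so inhibitors lower it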)). Conditions: GST-JMJD2A(1-420) H3K9me3 demethylation; series mostly up to 6 µM.
Chain of Lysine-specific demethylase 4A (Homo sapiens) (O75164 whole entry, looked up): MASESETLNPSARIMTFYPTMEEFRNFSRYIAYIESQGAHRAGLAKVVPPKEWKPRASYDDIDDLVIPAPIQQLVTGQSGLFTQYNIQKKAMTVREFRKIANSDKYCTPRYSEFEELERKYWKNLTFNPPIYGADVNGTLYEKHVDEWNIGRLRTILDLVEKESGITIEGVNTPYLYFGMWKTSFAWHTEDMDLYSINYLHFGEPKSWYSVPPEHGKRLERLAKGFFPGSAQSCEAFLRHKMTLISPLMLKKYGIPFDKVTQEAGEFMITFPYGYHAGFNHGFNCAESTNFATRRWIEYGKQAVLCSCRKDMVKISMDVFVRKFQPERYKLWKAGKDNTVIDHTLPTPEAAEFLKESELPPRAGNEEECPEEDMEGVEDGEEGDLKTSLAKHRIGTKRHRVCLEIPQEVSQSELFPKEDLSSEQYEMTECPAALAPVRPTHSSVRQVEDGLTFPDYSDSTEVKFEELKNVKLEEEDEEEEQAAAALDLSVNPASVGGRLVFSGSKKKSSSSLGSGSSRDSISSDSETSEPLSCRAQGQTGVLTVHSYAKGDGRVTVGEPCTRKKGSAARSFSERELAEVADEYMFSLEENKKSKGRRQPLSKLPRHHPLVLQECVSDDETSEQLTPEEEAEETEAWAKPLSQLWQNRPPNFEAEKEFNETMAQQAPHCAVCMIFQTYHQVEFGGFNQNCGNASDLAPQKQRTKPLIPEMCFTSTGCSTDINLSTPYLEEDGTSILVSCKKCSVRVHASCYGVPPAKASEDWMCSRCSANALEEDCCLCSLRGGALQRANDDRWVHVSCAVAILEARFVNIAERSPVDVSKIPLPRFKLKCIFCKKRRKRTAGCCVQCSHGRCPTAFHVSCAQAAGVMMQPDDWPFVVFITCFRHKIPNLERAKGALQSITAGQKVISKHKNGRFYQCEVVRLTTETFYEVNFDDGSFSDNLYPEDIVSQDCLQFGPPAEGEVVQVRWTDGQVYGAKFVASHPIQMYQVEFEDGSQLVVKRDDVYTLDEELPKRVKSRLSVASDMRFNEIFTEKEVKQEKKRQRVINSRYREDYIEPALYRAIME

outcome, inactive:
COc1ccc(S(=O)(=O)N(C)C[C@H]2Oc3ccc(NC(=O)Cn4cnnn4)cc3C(=O)N([C@H](C)CO)C[C@@H]2C)cc1, C=CCNCCOc1cccc(Br)c1, O=C(NCc1ccccn1)c1cn(Cc2ccccc2)nn1, CC(=O)Nc1ccc(NC(=O)Cn2cnc3c(cnn3C(C)(C)C)c2=O)cc1, Cc1ccc(S(=O)(=O)N2[C@@H](c3ccc(C#N)cc3)C(C(=O)O)=C[C@H]2C(C)(C)C)cc1, CC[C@@]1(C(=O)OC)N[C@H](CN(C)C(=O)Nc2ccc(Cl)cc2)[C@@H]2C(=O)N(Cc3ccccc3)C(=O)[C@@H]21, O=C(c1cc2ccccc2oc1=O)N1CCN(CCc2ccccc2)CC1, Cc1cccc(OCc2nnc(SCC(=O)Nc3cccc(C(=O)N4CCOCC4)c3)o2)c1C, N=c1n(CC(=O)c2cccc([N+](=O)[O-])c2)c2ccccc2n1Cc1ccccc1, Nc1cccc(C(=O)Nc2ccco2)c1, COc1cc2[nH]c(=O)n(CCCCCC(=O)NCCCN3CCCC3=O)c(=O)c2cc1OC, Cc1ccc(CNC(=O)Cc2ccc(-c3ccccc3)cc2)cc1, CC(=O)c1sc(NC(=O)c2ccc(C)cc2)nc1C, CCN1CCC(=NNC(=O)c2ccc(C)c([N+](=O)[O-])c2)CC1, Cc1ccc(C2CC(c3ccccc3)=NN2C(=S)Nc2ccccc2)o1 (stereo not drawn), CC(C)C[C@H](NC(=O)N1CCCCCC1)C(=O)O, O=C(NNC(=O)c1cccs1)c1ccc([N+](=O)[O-])cc1, CC1=NN(C(N)=S)C(=O)C1N=Nc1c(C)cc(C)cc1C (stereo not drawn), C=CCn1c(O)c(N=Nc2ccccc2C)c2ccccc21, Cc1ccccc1CNc1nnnn1C, COC(=O)c1cc(NC(=O)CSc2nncn2C)cc(C(=O)OC)c1, COC(C/C=C\[C@H](O)[C@H](C)OCc1ccccc1)OC, CC(C)(C)OC(=O)C[C@@H]1C/C=C\C[C@H](CC(=O)N[C@H](CO)Cc2ccccc2)C(=O)N[C@@H](Cc2ccccc2)COC1=O, C[C@H](CO)N1C[C@H](C)[C@@H](CN(C)Cc2ccc(Cl)c(Cl)c2)Oc2c(NS(=O)(=O)c3cn(C)cn3)cccc2C1=O, CCOCCCNC(=O)c1c[nH]c2ccc(C)cc2c1=O, Cc1ccccc1CN1C(=O)C(O)(CC(=O)c2ccncc2)c2ccccc21 (stereo not drawn), Cc1ccc(CNC(=O)[C@@H](NC(=O)Cc2ccccc2)C(C)C)cc1, O=C(Cc1ccccc1)NC1(O)C(=O)c2ccccc2C1=O, COc1ccc(OC)c(/C=C2\SC(=S)N(Cc3cccnc3)C2=O)c1, COc1ccc(OCC(=O)N/N=C/C(C)=C/c2ccco2)c(Br)c1, COc1ccccc1N1CCN(C(=O)CSc2nc(C)cc(=O)[nH]2)CC1, COc1ccc(-c2nnc(SC(C)C(=O)NCc3ccc4c(c3)OCO4)n2Cc2ccco2)cc1 (stereo not drawn), CCN(CC)C(=O)N1CCc2ccccc2C1CN1C(=O)c2ccccc2C1=O (stereo not drawn), C=CCc1c(C)nc(SC(C)C)[nH]c1=O, O=C(Cn1cnc2c(OCc3ccccc3)ncnc21)N1CCN(c2ccccn2)CC1, CC(=O)c1ccc(O[C@@H]2O[C@H](CO)[C@@H](O)[C@H](O)[C@H]2O)cc1, CC(C)(O)[C@H](O)Cc1cc2ccc(=O)oc2cc1O[C@@H]1O[C@H](CO)[C@@H](O)[C@H](O)[C@H]1O, COC(C(=O)Nc1ccc(NC(=O)C(OC)c2ccccc2)cc1)c1ccccc1 (stereo not drawn)
